The results in this text go back to PubChem BioAssay AID2016 (NMMLSC, 2009).

About 1,700 (0.52%) of roughly 330,000 compounds were called active.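 Rule for the calls: active = GFP response versus DMSO above a set limit, roughly screen mean plus 3 SD (cut at about 180% in these data); inconclusive = fewer than 70 cells counted for a yeast strain; inactive = the rest.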 This excerpt belongs to a sample that is enriched for actives.

A short description of this assay: modulators of MEP2-GFP levels in yeast, primary screen, S. cerevisiae, multiplex flow cytometry, MLPCN library (AID 2016).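 Note: median GFP fluorescence of the barcode-gated MEP2-GFP cells per well.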 To be noted: S. cerevisiae MEP2-GFP strain, 3 h, at 10 µM, hits give high values, 100% = DMSO control level.
With `Cc1ccc(S(=O)(=O)Oc2ccc(/C=N/NC(=O)c3c(Cl)cnn3C)cc2)cc1`, the GFP response vs DMSO is 98.8% (inactive).

With `COc1ccc(C)cc1NC(=O)CN1c2cccc3cccc(c23)S1(=O)=O`, the GFP response vs DMSO is 101% (inactive).

Regarding `O=c1c2ccccc2nc(N/N=C/c2ccccc2)n1O`, the GFP response vs DMSO was 95.1% (inactive).

`CC(=O)Nc1ccc(Nc2nc3c(S(=O)(=O)c4ccc(C)c(C)c4)nnn3c3ccccc23)cc1`: the GFP response vs DMSO was 103% (inactive).

As to `COc1ccccc1CN1CCN(Cc2cc(OC)c(OC)cc2OC)CC1`, the GFP response vs DMSO was 114% (inactive).

In the case of `CC1(C)Cc2c(sc3nc(SCC(=O)NCc4ccccc4)n(-c4ccccc4)c(=O)c23)CS1`, the GFP response vs DMSO is 107% (inactive).

For `COc1c(C)c2c(c(O)c1C/C=C(\C)CCC(=O)O)C(=O)OC2`, the GFP response vs DMSO was 297% [may fluoresce violet] (active).

Consider `Cc1cc(=O)oc2cc(NC(=O)C3CC(=O)N(Cc4ccccc4)C3)ccc12` (stereo unspecified), for which the GFP response vs DMSO was 559% [may fluoresce violet] (active).

Regarding `CC(C)(C)C(=O)Nc1ccc(-c2cn3cccnc3n2)cc1`, the GFP response vs DMSO is 119% (inactive).

For `Cc1ccc(CCNC(=O)c2ccc3nc4ccccc4c(=O)n3c2)cc1`, the GFP response vs DMSO is 112% (inactive).

As for `CN1CCN(C(=O)Cn2c(C(F)(F)F)nc3ccccc32)CC1`, the GFP response vs DMSO is 103% (inactive).

As to `Cc1ccc(-c2csc(N(Cc3ccco3)C(=O)c3cccs3)n2)cc1`, the GFP response vs DMSO was 109% (inactive).

In the case of `O=C1C2N=NN(CC(=O)N3N=C(c4cccc5ccccc45)CC3c3ccccc3)C2C(=O)N1c1ccccc1` (stereo unspecified), the GFP response vs DMSO is 299% [may fluoresce violet] (active).

Take `CC(C)(C)NC(=O)C(c1ccco1)N(Cc1ccc2c(c1)OCO2)C(=O)Cn1nnc2ccccc21` (stereo unspecified): the GFP response vs DMSO was 101% (inactive).

With `Cc1ccc(SCCSc2ncccn2)cc1`, the GFP response vs DMSO is 106% (inactive).

Turning to `CCN(CC)Cc1csc2ccc(Br)cc12`, the GFP response vs DMSO is 200% (active).

With `CCC(C)(C)NC(=O)C(c1cccn1C)N(Cc1ccc(C)cc1)C(=O)Cn1nnc2ccccc21` (stereo unspecified), the GFP response vs DMSO is 200% [may fluoresce violet] (active).

In the case of `COc1ccc2sc(-c3ccc(N(C)C)cc3)c(C#CCO)c2c1`, the GFP response vs DMSO was 180% [may fluoresce violet] (active).

Turning to `O=C(CSc1nnc(-c2ccncc2)n1-c1ccc(Cl)cc1)Nc1ccc(C(=O)O)cc1`, the GFP response vs DMSO is 101% (inactive).

Turning to `CCSc1sc(CC)cc1C=O`, the GFP response vs DMSO was 210% [may fluoresce violet] (active).

With `Cc1ccc(-c2nc(CS(=O)(=O)CC(=O)NCc3ccc4c(c3)OCO4)c(C)o2)cc1`, the GFP response vs DMSO is 102% (inactive).

With `CCc1ccccc1NC(=O)CSc1nnc([C@@H](NC(=O)OC(C)(C)C)C(C)C)o1`, the GFP response vs DMSO is 88.8% (inactive).

On to `CN(c1ccccc1)c1ccc(/C=c2\s/c(=C(/C#N)C(=O)C(C)(C)C)n(Cc3ccco3)c2=O)cc1`, for which the GFP response vs DMSO was 343% (active).

Regarding `OCC[C@H]1C[C@@H](O)[C@H](O)[C@]2(OCCCc3ccccc32)O1`, the GFP response vs DMSO was 96.7% (inactive).

Take `Cc1nc2c(ncn2-c2ccccc2)c(=O)n1NC(=O)CN1CCCC1`: the GFP response vs DMSO was 194% [may fluoresce violet] (active).

Take `O=C(NCc1ccco1)C1CCCN(S(=O)(=O)c2cccc3nonc23)C1` (stereo unspecified): the GFP response vs DMSO was 97.8% (inactive).

Take `Cc1cc(C)c(S(=O)(=O)NCCCN2CCOCC2)cc1Br`: the GFP response vs DMSO was 103% (inactive).

Turning to `COCc1cc(=O)n2[nH]c(C)c(-c3ccccc3)c2n1`, the GFP response vs DMSO is 97.4% (inactive).

As to `COCCOC(=O)C1=C(C)NC(=O)NC1c1cc2c(cc1Br)OCO2` (stereo unspecified), the GFP response vs DMSO is 95.2% (inactive).

Turning to `O=S(=O)(Nc1ncccn1)c1ccc(NS(=O)(=O)c2cccc(Cl)c2Cl)cc1`, the GFP response vs DMSO was 103% (inactive).

Turning to `Cc1ccc(F)c(NC(=O)CCc2ccccc2)c1`, the GFP response vs DMSO was 93.7% (inactive).

Consider `Cc1noc(C)c1CCC(=O)N1CCCC(CO)(Cc2ccccc2)C1` (stereo unspecified), for which the GFP response vs DMSO is 96.4% (inactive).

`Cc1cc(NC(=O)CCC(=O)N(CC(=O)NC2CCCC2)c2ccc(F)cc2)no1`: the GFP response vs DMSO is 101% (inactive).

With `O=C(CCN1C(=O)[C@@H]2Cc3ccccc3CN2C1=O)NCCc1ccccc1`, the GFP response vs DMSO was 106% (inactive).

On to `Nc1nnc(SCC(=O)OCc2ccc(Cl)c(Cl)c2)s1`, for which the GFP response vs DMSO is 95.3% (inactive).

Take `CCCC(=O)N(CCc1ccccc1)Cc1nc2ccccc2c(=O)[nH]1`: the GFP response vs DMSO is 85.6% (inactive).

On to `CCN1/C(=C/c2ccc3ccc(C)cc3[n+]2CC)Sc2ccccc21`, for which the GFP response vs DMSO is 351% [may fluoresce green] (active).

`Nc1nc(SCC(=O)Nc2ccc(Cl)c([N+](=O)[O-])c2)n[nH]1`: the GFP response vs DMSO is 106% (inactive).

On to `CC(=O)C12CC(C)=C(C)CC1CC1C3CCC4=CC(=O)CCC4(C)C3CCC12C` (stereo unspecified), for which the GFP response vs DMSO is 101% (inactive).

`CCOC(=O)C(C)n1cnc2c(nnn2-c2ccc(F)cc2)c1=O` (stereo unspecified): the GFP response vs DMSO was 98.2% (inactive).

Regarding `CCn1c(/C=C/c2ccc([N+](=O)[O-])o2)nc2ccccc2c1=O`, the GFP response vs DMSO is 304% (active).

For `CCn1c(=O)c([N+](=O)[O-])c(NCc2ccc3c(c2)OCO3)c2ccccc21`, the GFP response vs DMSO is 94.2% (inactive).

Consider `CCOC(=O)N1CCN(S(=O)(=O)c2ccc(OC)cc2)CC1`, for which the GFP response vs DMSO is 98.6% (inactive).

Turning to `CN(Cc1ccc(F)cc1)C(=O)CN1C(=O)c2ccccc2S1(=O)=O`, the GFP response vs DMSO is 95% (inactive).

As for `CNS(=O)(=O)c1cccc(C(=O)NC2CCCc3ccccc32)c1` (stereo unspecified), the GFP response vs DMSO was 102% (inactive).

As to `CC12CCC(=O)N1C(C(=O)NCCN1C(=O)S/C(=C\c3ccccc3F)C1=O)CS2` (stereo unspecified), the GFP response vs DMSO is 107% (inactive).

With `CNC(=O)Nc1cc(C(C)(C)C)no1`, the GFP response vs DMSO is 107% (inactive).

As for `COc1ccc(/C=C(\C#N)c2c[nH]c3ccccc23)cc1`, the GFP response vs DMSO was 98.7% (inactive).

With `Cc1noc(C)c1-c1nc(CSc2ccc(Cl)cc2)no1`, the GFP response vs DMSO is 105% (inactive).

Turning to `CCOC(=O)c1c(CN2CCOCC2)n(-c2ccccc2)c2ccc(O)cc12`, the GFP response vs DMSO was 240% [may fluoresce violet] (active).

As to `O=C(NCC(=O)N1CCN(c2ccccc2F)CC1)c1cccs1`, the GFP response vs DMSO is 111% (inactive).

Consider `C#CCCOC(=O)N1C2=NC(C(=O)OC)=C(C(=O)OC)[C@@H]3N(C)c4ccc(OC)cc4[C@]23C[C@H]1C(=O)OC`, for which the GFP response vs DMSO is 89.3% (inactive).

As to `Cc1cccc(NC(=O)c2cccc(C(=O)Nc3cccc(C)c3C)n2)c1C`, the GFP response vs DMSO was 181% [may fluoresce violet] (active).

As to `CCN(CCCNC(=O)CSc1cc(=O)n(C)c2cc(Cl)ccc12)Cc1ccccc1`, the GFP response vs DMSO is 102% (inactive).

In the case of `Cc1cccc[n+]1CC(=O)c1ccccc1`, the GFP response vs DMSO was 113% (inactive).

For the compound `COc1ccccc1OCCNc1cc(N2CCOCC2)ccc1[N+](=O)[O-]`, the GFP response vs DMSO was 106% (inactive).

Consider `Cc1ccc(C)c(OCC(=O)N2CCN(C(=O)c3ccco3)CC2)c1`, for which the GFP response vs DMSO was 105% (inactive).

`C=CCC[C@@H](Cc1ccc(F)cc1)C(=O)O[C@H](CNC(=O)[C@H](CC=C)CC(=O)N(CCO)Cc1ccccc1)c1ccccc1`: the GFP response vs DMSO was 104% (inactive).

`O=C(CN1C(=O)c2cccnc2Oc2ccc(Cl)cc21)Nc1ccc(F)cc1`: the GFP response vs DMSO is 105% (inactive).

Turning to `Cc1cc(C)n(-c2ccc(NC(=O)C3CCCCN3C(=O)c3cccs3)cc2)n1` (stereo unspecified), the GFP response vs DMSO is 92.9% (inactive).

On to `N#CC(C#N)=CN=c1ccn(Cc2ccc(Cl)cc2Cl)cc1`, for which the GFP response vs DMSO was 107% (inactive).

As to `C#CCOCCOCCOCCNc1nc(N2CCN(C(=O)C(Cc3ccc(O)cc3)n3cc(C(N)CC(C)C)nn3)CC2)nc(N2CCN(C(=O)C(Cc3ccc(O)cc3)n3cc(C(N)C(C)CC)nn3)CC2)n1` (stereo unspecified), the GFP response vs DMSO is 93.7% (inactive).

Take `CCN(Cc1cc2cc(C)ccc2[nH]c1=O)S(=O)(=O)c1ccccc1`: the GFP response vs DMSO is 97.6% (inactive).

For `CCCN(CCC)CC(O)COc1ccccc1C(=O)Nc1ccccc1` (stereo unspecified), the GFP response vs DMSO is 107% (inactive).

Take `Clc1ccc(CN2CCCCCC2)cc1Cl`: the GFP response vs DMSO was 111% (inactive).

As for `COc1ccc2sc(-c3ccc(N(C)C)cc3)c(-c3ccc4cc[nH]c4c3)c2c1`, the GFP response vs DMSO is 105% (inactive).

Turning to `C[N+](C)(C)CCNC(=O)c1cc[n+](Cc2ccccc2)c(/C=N/O)c1`, the GFP response vs DMSO is 104% (inactive).

For `COc1ccc(CN2CCCC(N3CCc4ccccc4C3)C2)c(O)c1` (stereo unspecified), the GFP response vs DMSO is 104% (inactive).

On to `C/C(=N\NS(=O)(=O)c1ccc(Cl)cc1)c1ccc(NC(=O)c2ccco2)cc1`, for which the GFP response vs DMSO was 102% (inactive).

Turning to `CN(C)S(=O)(=O)c1cc(C(=O)Nc2ccn(C)n2)c(Cl)cc1Cl`, the GFP response vs DMSO is 7710% [may fluoresce green] (active).

As for `CCN(C[C@H]1N[C@@](Cc2ccccc2)(C(=O)OC)[C@H]2C(=O)N(Cc3ccccc3)C(=O)[C@@H]12)C(=O)c1ccc(C)cc1`, the GFP response vs DMSO was 84.7% (inactive).

Take `CCOc1ccc2nc(N(CCCN(C)C)C(=O)c3ccc(C(=O)c4ccccc4)cc3)sc2c1`: the GFP response vs DMSO was 104% (inactive).

`O=C(Cc1cccs1)N(CC1CCCO1)C1(C(=O)NC2CCCCC2)CCCCC1` (stereo unspecified): the GFP response vs DMSO was 88.4% (inactive).

For the compound `O=C(CN1CCCCCC1)Nc1c(Cl)cc(Cl)cc1Cl`, the GFP response vs DMSO is 98.7% (inactive).

`CC(=O)Nc1ccc(Nc2cc(C)nc(Nc3ccc(NC(C)=O)cc3)n2)cc1`: the GFP response vs DMSO was 92% (inactive).

With `COc1ccc(NC(=O)CSc2nncc(=O)n2N)cc1OC`, the GFP response vs DMSO was 104% (inactive).

Regarding `Cc1ccc(F)c(NC(=O)CCOc2ccccc2C)c1`, the GFP response vs DMSO is 96.5% (inactive).

On to `CCOc1ncccc1C(=O)OCC(=O)N1c2ccccc2CC1C` (stereo unspecified), for which the GFP response vs DMSO is 92.2% (inactive).

Turning to `CCOC(=O)C(CC)Sc1ncnc2c1nnn2-c1ccc(F)cc1` (stereo unspecified), the GFP response vs DMSO was 191% (active).

Take `COc1cccc(NC(=O)C(Sc2nnnn2C)c2ccccc2)c1` (stereo unspecified): the GFP response vs DMSO was 100% (inactive).

In the case of `O=C(c1ccncc1)c1ccc([N+](=O)[O-])cc1`, the GFP response vs DMSO is 90.2% (inactive).

`CCOC(=O)N1CCN(S(=O)(=O)c2ccc(-n3cnnn3)cc2)CC1`: the GFP response vs DMSO is 93.2% (inactive).

In the case of `O=C(CSc1ncnc2sccc12)N1CCN(C(=O)c2cccs2)CC1`, the GFP response vs DMSO was 105% (inactive).

As to `Cc1ccc(C(=O)N2CC(=O)Nc3ccccc32)o1`, the GFP response vs DMSO was 101% (inactive).

As for `COc1cc(COCC(O)CN2CCN(Cc3ccc4c(c3)OCO4)CC2)cc(OC)c1OC` (stereo unspecified), the GFP response vs DMSO was 100% (inactive).

For `COc1ccc(CCNc2cc(N3CCN(C(=O)c4ccccc4OC)CC3)ccc2[N+](=O)[O-])cc1OC`, the GFP response vs DMSO is 180% [may fluoresce violet] (active).

In the case of `CCOCCn1c(C(C)C)nc2ccccc21`, the GFP response vs DMSO is 94.3% (inactive).

With `COC(=O)c1ccc(-c2noc(CN(Cc3ccccn3)CC3CCCO3)n2)cc1` (stereo unspecified), the GFP response vs DMSO is 102% (inactive).

For `CCOC(=O)c1cnc(SCC(=O)Nc2cccc(OC)c2)nc1N`, the GFP response vs DMSO is 90.7% (inactive).

Turning to `O=C(NCc1ccco1)/C(=C/c1ccco1)NC(=O)c1ccccc1`, the GFP response vs DMSO is 206% [may fluoresce violet] (active).

Take `O=C(Nc1cccc2cccnc12)c1cccc(Cl)c1`: the GFP response vs DMSO was 567% [may fluoresce violet] (active).
